In the supplement of paper PMC10849652:
Of roughly 7,900 targets only a part is listed; those with a hit were picked by preference. About 0.6% of all pairs of compound and target were hits.

Legend:
Test in all cases: log2 fold change, soluble protein after heating vs DMSO (PISA); higher = thermal stabilisation; K562 cells, 10 uM, 30 min; active = over 0.2 and 3.5 SD of the protein, either way, in both replicates (recomputed)
[1] = compound: CN1CCN(CCOc2cc(OC3CCOCC3)c3c(Nc4c(Cl)ccc5c4OCO5)ncnc3c2)CC1 [saracatinib]
Summary of the method: (§1)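 For each measurement, 10 μM compound was applied for 30 min to K562 cells at 2×10^6 cells/mL. Aliquots were heated for 3 min across 48°C-58°C, pooled, and extracted in PBS with 0.5% NP-40 at 4°C; the supernatant after 21,000xg for 90 min was soluble protein. This was quantified by TMTpro 16plex LC-MS/MS with channel sums equalised, and thermal stability was reported relative to control samples from duplicates, on a log2 fold-change scale.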

[2] = compound: CN1CCN(c2nc(C3=C(c4c[nH]c5ccccc45)C(=O)NC3=O)c3ccccc3n2)CC1 [sotrastaurin]
Summary of the method: as §1

[3] = compound: CN1CC[C@H](c2c(O)cc(O)c3c(=O)cc(-c4ccccc4Cl)oc23)[C@H](O)C1 [alvocidib]
Summary of the method: as §1

[4] = compound: CN1CCc2c(c3ccccc3n2Cc2ccc(C(=O)NO)cc2)C1 [Tubastatin A]
Summary of the method: as §1

[5] = compound: CNC(=O)C1=CC=CC=C1NC2=NC(=NC=C2Cl)NC3=C(C=C(C=C3)N4CCOCC4)OC
Summary of the method: as §1

[6] = compound: CNC(=O)c1ccc(Nc2ncc(C(F)(F)F)c(NCc3nccnc3N(C)S(C)(=O)=O)n2)cc1 [defactinib]
Summary of the method: as §1

[7] = compound: CNCc1ccc(-c2[nH]c3cc(F)cc4c3c2CCNC4=O)cc1 [rucaparib]
Summary of the method: as §1

[8] = compound: CNc1nc(-c2ccc3c(N)n[nH]c3c2)cc(N2C[C@@H](C(=O)NC3CCCCC3)CC[C@H]2C)n1
Summary of the method: as §1

[9] = compound: COC(=O)N[C@@H](C)CNc1nccc(-c2cn(C(C)C)nc2-c2cc(Cl)cc(NS(C)(=O)=O)c2F)n1 [encorafenib]
Summary of the method: as §1

[10] = compound: COC(=O)[C@H](CCSC)NC(=O)C1=C(C=C(C=C1)NC[C@H](CS)N)C2=CC=CC=C2
Summary of the method: as §1

[11] = compound: COC1=CC=C(C=C1)CN2C=CC3=C2C=C(C=C3)C(=O)NO
Summary of the method: as §1

[12] = compound: CON(C)C(=O)N1N=C(c2cc(F)ccc2F)S[C@@]1(CCCN)c1ccccc1 [filanesib]
Summary of the method: as §1

[13] = compound: CO[C@H]1C[C@@H]2CC[C@@H](C)[C@@](O)(O2)C(=O)C(=O)N2CCCC[C@H]2C(=O)O[C@H]([C@H](C)C[C@@H]2CC[C@H](n3cnnn3)[C@H](OC)C2)CC(=O)[C@H](C)/C=C(\C)[C@@H](O)[C@@H](OC)C(=O)[C@H](C)C[C@H](C)/C=C/C=C/C=C/1C [zotarolimus]
Summary of the method: as §1

[14] = compound: COc1cc(C(=O)O)ccc1NC(=O)[C@@H]1N[C@@H](CC(C)(C)C)[C@](C#N)(c2ccc(Cl)cc2F)[C@H]1c1cccc(Cl)c1F [idasanutlin]
Summary of the method: as §1

[15] = compound: COc1cc(Nc2ncc3c(n2)-c2ccc(Cl)cc2C(c2c(F)cccc2OC)=NC3)ccc1C(=O)O [alisertib]
Summary of the method: as §1

[16] = compound: COc1cc2nc(-c3cc(F)ccc3O)nc(N[C@@H]3CNC[C@H]3C(C)(C)O)c2cc1OC
Summary of the method: as §1

[17] = compound: COc1cc2ncnc(Nc3ccc(F)c(Cl)c3)c2cc1OCCCN1CCOCC1 [gefitinib]
Summary of the method: as §1

[18] = compound: COc1cccc2cc(-c3nc([C@H]4CC[C@H](C(=O)O)CC4)n4ncnc(N)c34)[nH]c12
Summary of the method: as §1

[19] = compound: CS(=O)(=O)CCNCc1ccc(-c2ccc3ncnc(Nc4ccc(OCc5cccc(F)c5)c(Cl)c4)c3c2)o1 [lapatinib]
Summary of the method: as §1

[20] = compound: CS(=O)(=O)N1CCN(Cc2cc3nc(-c4cccc5[nH]ncc45)nc(N4CCOCC4)c3s2)CC1 [pictilisib]
Summary of the method: as §1

Measured: log2 fold change

AHCYL1 (UniProt O43865)
inactive: [1] 0.101 | [2] 0.014 | [3] 0.1 | [4] -0.042 | [5] 0.182 | [6] 0.104 | [7] 0.044 | [8] 0.061 | [9] -0.043 | [10] -0.005 | [11] 0.015 | [12] -0.05 | [13] -0.017 | [14] -0.056 | [15] -0.087 | [16] 0.046 | [17] 0.029 | [18] 0.093 | [19] 0.014 | [20] 0.126

ARFIP1 (UniProt P53367)
Sequence of UniProt P53367 (P53367 whole entry, looked up): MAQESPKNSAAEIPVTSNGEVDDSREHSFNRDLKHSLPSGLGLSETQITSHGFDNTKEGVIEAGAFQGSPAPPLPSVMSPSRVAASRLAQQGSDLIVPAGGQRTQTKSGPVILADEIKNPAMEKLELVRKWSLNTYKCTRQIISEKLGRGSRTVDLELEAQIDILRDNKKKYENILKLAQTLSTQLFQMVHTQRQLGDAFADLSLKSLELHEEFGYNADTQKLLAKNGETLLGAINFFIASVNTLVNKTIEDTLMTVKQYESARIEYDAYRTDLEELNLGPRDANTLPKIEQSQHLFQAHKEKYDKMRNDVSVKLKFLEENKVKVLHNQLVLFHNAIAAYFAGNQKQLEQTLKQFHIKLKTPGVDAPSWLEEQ
inactive: [1] 0.043 | [2] -0.037 | [3] -0.031 | [4] 0.047 | [6] -0.08 | [7] -0.086 | [8] 0.075 | [9] -0.01 | [10] 0.163 | [11] 0.354 | [12] -0.049 | [13] -0.021 | [14] 0.094 | [15] 1.31 | [16] 0.042 | [17] -0.091 | [18] -0.005 | [19] -0.076 | [20] -0.076
active: [5] -0.351

ATP2A3 isoform 2 (UniProt Q93084)
inactive: [1] 0.058 | [2] -0.007 | [3] -0.021 | [4] -0.022 | [5] -0.026 | [6] -0.021 | [7] -0.04 | [8] 0.033 | [9] 0.027 | [10] 0.002 | [11] -0.016 | [12] -0.118 | [13] -0.009 | [14] -0.027 | [15] -0.082 | [16] -0.004 | [17] -0.029 | [18] 0.02 | [19] -0.002 | [20] 0.027

ACADVL isoform 3 (UniProt P49748)
Sequence of UniProt P49748 (P49748 whole entry, looked up): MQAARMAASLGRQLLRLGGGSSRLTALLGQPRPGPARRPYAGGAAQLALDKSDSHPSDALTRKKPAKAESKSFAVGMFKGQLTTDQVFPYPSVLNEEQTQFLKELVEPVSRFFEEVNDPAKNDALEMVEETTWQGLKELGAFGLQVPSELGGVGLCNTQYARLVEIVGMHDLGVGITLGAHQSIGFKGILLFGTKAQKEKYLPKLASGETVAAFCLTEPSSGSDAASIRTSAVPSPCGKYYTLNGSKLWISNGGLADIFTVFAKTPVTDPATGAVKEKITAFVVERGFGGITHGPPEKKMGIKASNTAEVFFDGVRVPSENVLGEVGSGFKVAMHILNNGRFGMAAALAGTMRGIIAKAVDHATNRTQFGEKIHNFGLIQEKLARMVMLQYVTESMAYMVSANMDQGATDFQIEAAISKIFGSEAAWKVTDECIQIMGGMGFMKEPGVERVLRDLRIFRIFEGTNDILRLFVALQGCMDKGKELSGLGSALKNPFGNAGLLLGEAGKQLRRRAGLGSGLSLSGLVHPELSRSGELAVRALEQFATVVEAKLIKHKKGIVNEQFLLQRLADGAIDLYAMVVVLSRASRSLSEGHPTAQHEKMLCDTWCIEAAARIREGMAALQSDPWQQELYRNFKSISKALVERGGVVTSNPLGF
inactive: [1] 0.027 | [2] 0.056 | [3] -0.031 | [4] -0.028 | [5] -0.022 | [6] -0.011 | [7] -0.007 | [8] 0.008 | [9] -0.021 | [10] -0.001 | [11] 0 | [12] -0.069 | [13] 0.019 | [14] -0.04 | [15] -0.031 | [16] -0.089 | [17] -0.019 | [18] 0.025 | [19] -0.12 | [20] 0.093

AARSD1 isoform 3 (UniProt Q9BTE6)
Sequence of UniProt Q9BTE6 (Q9BTE6 whole entry, looked up): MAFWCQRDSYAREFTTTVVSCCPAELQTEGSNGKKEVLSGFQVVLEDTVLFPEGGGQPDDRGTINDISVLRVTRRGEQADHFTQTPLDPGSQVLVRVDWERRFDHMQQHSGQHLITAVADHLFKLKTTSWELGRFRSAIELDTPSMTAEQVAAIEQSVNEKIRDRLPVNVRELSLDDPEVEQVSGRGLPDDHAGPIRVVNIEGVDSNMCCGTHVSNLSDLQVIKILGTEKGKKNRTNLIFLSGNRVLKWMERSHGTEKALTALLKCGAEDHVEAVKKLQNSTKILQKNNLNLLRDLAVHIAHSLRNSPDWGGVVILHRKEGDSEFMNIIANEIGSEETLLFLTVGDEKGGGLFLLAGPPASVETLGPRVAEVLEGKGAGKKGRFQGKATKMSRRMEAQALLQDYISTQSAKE
active: [4] -0.336 | [11] -0.47
inactive: [1] -0.009 | [2] -0.113 | [3] -0.016 | [5] 0.081 | [6] -0.071 | [7] -0.077 | [8] -0.037 | [9] 0.08 | [10] 0.004 | [12] -0.013 | [13] 0.012 | [14] 0.076 | [15] -0.067 | [16] -0.012 | [17] 0.083 | [18] -0.081 | [19] 0.045 | [20] 0.029

ATP6V0A1 isoform 3 (UniProt Q93050)
Sequence of UniProt Q93050 (Q93050 whole entry, looked up): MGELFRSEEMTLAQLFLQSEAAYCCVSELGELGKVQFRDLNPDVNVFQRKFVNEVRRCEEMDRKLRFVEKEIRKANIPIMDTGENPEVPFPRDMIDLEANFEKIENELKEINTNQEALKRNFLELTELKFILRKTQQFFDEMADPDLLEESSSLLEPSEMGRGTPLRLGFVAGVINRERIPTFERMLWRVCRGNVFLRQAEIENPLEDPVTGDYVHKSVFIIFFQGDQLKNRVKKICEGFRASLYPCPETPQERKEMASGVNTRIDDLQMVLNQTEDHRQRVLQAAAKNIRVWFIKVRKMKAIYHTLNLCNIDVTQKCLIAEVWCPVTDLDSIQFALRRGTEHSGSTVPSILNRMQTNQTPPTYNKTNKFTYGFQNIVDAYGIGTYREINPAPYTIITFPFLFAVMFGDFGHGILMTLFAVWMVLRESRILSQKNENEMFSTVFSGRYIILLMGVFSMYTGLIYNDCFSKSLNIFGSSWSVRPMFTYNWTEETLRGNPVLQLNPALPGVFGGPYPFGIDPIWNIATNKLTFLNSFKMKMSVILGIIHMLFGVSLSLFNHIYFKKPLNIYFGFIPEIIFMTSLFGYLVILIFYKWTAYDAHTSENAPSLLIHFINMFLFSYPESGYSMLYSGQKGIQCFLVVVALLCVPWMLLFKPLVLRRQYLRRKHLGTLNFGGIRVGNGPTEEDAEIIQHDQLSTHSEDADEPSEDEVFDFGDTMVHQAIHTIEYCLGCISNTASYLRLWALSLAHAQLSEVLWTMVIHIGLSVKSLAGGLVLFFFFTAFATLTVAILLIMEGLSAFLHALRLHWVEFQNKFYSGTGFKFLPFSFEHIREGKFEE
inactive: [1] -0.253 | [2] -0.236 | [3] 0.06 | [4] 0.089 | [5] -0.052 | [6] 0.125 | [7] 0.154 | [8] 0.032 | [9] 0.196 | [10] -0.02 | [11] 0.021 | [12] -0.105 | [13] 0.073 | [14] 0.112 | [15] 0.027 | [16] -0.298 | [17] -0.18 | [18] -0.21 | [19] 0.033 | [20] -0.284

AUP1 (UniProt Q9Y679)
active: [12] -0.269
inactive: [1] 0.052 | [2] -0.116 | [3] -0.062 | [4] 0.031 | [5] -0.062 | [6] -0.015 | [7] -0.04 | [8] -0.041 | [9] 0.029 | [10] -0.037 | [11] -0.069 | [13] -0.014 | [14] -0.022 | [15] -0.013 | [16] -0.163 | [17] -0.034 | [18] 0.022 | [19] -0.007 | [20] -0.059

AP2A2 isoform 2 (UniProt O94973)
inactive: [1] 0.006 | [2] -0.028 | [3] 0.052 | [4] 0.022 | [5] 0.022 | [6] -0.006 | [7] 0.077 | [8] -0.053 | [9] -0.002 | [10] -0.008 | [11] 0.009 | [12] 0.064 | [13] 0.003 | [14] 0.022 | [15] -0.095 | [16] 0.083 | [17] 0.027 | [18] 0 | [19] 0.01 | [20] -0.002

AKT2 (UniProt P31751)
Sequence of UniProt P31751 (P31751 whole entry, looked up): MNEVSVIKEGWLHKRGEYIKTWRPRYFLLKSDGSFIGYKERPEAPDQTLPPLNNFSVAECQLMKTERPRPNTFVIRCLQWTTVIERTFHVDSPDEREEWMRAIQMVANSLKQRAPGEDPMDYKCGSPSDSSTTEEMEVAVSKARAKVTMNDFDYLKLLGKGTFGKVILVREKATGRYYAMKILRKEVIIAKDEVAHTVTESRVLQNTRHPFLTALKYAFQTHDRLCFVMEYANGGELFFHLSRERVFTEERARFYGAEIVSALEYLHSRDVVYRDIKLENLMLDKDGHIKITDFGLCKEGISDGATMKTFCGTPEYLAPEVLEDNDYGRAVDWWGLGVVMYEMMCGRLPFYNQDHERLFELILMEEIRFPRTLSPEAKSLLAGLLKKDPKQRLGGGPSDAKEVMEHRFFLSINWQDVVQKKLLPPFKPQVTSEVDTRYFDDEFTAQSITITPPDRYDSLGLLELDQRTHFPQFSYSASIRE
inactive: [1] -0.012 | [2] -0.068 | [3] -0.005 | [4] 0.01 | [5] 0.042 | [6] -0.009 | [7] -0.058 | [8] -0.102 | [9] 0.015 | [10] 0.013 | [11] 0.008 | [12] -0.056 | [13] -0.01 | [14] -0.121 | [15] -0.041 | [16] 0.008 | [17] -0.012 | [18] -0.231 | [19] 0.04 | [20] 0.044

ACSL5 isoform 3 (UniProt Q9ULC5)
Sequence of UniProt Q9ULC5 (Q9ULC5 whole entry, looked up): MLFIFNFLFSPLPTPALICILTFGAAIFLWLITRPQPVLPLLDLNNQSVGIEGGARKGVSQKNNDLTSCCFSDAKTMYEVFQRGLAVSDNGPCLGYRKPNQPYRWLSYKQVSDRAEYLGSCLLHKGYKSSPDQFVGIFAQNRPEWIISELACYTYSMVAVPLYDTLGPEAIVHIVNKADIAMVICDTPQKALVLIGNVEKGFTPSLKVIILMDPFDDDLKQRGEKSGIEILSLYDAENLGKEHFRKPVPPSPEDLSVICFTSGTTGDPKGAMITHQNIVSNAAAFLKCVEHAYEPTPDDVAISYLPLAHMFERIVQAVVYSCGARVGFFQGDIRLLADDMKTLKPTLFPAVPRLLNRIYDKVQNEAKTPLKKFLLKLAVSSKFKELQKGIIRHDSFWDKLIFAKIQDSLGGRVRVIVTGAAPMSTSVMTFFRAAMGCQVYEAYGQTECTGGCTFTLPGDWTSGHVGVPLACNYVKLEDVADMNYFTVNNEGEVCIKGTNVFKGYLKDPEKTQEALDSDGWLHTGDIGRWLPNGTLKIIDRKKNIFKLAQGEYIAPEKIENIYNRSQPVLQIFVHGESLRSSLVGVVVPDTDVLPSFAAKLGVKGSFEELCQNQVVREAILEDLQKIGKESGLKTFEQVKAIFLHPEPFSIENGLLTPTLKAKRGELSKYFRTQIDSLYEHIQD
inactive: [1] 0.058 | [2] 0.078 | [3] -0.082 | [4] -0.057 | [5] 0.071 | [6] -0.063 | [7] 0.005 | [8] -0.132 | [9] -0.072 | [10] 0 | [11] -0.023 | [12] -0.118 | [13] 0.073 | [14] -0.148 | [15] -0.009 | [16] -0.259 | [17] 0.068 | [18] 0.074 | [19] 0.074 | [20] 0.065

B4GALT1 (UniProt P15291)
Sequence of UniProt P15291 (P15291 whole entry, looked up): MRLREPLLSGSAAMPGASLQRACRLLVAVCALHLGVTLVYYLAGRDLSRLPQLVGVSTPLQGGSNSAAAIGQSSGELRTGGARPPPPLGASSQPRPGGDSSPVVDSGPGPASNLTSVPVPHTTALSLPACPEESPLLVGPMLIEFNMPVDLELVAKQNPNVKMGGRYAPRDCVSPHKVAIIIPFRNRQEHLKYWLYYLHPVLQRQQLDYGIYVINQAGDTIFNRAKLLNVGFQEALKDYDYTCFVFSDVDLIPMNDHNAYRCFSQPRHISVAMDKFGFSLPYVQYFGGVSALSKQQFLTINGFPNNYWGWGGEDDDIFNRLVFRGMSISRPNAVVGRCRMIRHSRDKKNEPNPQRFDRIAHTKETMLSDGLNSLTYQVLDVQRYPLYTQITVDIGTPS
inactive: [1] -0.017 | [2] -0.07 | [3] -0.117 | [4] 0.063 | [5] 0.023 | [6] 0.066 | [7] 0.013 | [8] -0.041 | [9] 0.032 | [10] -0.084 | [11] -0.04 | [12] 0.014 | [13] 0.067 | [14] 0 | [15] 0.051 | [16] -0.037 | [17] 0.022 | [18] 0.021 | [19] 0.042 | [20] 0.128

ACBD6 (UniProt Q9BR61)
Sequence of UniProt Q9BR61 (Q9BR61 whole entry, looked up): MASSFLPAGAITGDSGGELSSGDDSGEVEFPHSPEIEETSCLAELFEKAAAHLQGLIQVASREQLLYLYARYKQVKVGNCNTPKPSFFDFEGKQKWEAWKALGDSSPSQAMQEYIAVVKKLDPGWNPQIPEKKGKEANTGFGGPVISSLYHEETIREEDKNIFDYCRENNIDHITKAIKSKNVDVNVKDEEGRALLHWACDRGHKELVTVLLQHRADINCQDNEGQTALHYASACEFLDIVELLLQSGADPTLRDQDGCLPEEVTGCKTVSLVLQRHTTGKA
inactive: [1] -0.129 | [2] -0.115 | [3] -0.076 | [4] 0.196 | [5] 0.067 | [6] -0.112 | [7] -0.061 | [8] 0.006 | [9] 0.098 | [10] -0.047 | [11] 0.099 | [12] 0.034 | [13] 0.016 | [14] 0.09 | [15] -0.088 | [16] 0.133 | [17] -0.018 | [18] -0.271 | [19] -0.14 | [20] 0.012

BZW1 isoform 3 (UniProt Q7L1Q6)
Sequence of UniProt Q7L1Q6 (Q7L1Q6 whole entry, looked up): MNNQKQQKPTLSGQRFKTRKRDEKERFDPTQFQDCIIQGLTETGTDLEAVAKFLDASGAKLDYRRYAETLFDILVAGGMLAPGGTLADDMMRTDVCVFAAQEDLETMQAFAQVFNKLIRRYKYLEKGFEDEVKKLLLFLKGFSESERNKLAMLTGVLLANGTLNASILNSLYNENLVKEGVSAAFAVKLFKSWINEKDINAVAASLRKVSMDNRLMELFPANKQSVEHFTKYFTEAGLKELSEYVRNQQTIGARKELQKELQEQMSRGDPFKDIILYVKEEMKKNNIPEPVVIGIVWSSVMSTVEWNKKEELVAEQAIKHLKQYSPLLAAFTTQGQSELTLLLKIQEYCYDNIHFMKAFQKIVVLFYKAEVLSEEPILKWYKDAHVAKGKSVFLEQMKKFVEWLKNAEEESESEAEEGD
inactive: [1] -0.083 | [2] -0.207 | [3] -0.098 | [4] 0.047 | [5] -0.054 | [6] -0.141 | [7] 0.128 | [8] 0.027 | [9] 0.158 | [10] -0.1 | [11] 0.033 | [12] -0.069 | [13] 0.052 | [14] -0.152 | [15] -0.078 | [16] -0.032 | [17] -0.028 | [18] -0.13 | [19] -0.071 | [20] -0.071

BCCIP (UniProt Q9P287)
Sequence of UniProt Q9P287 (Q9P287 whole entry, looked up): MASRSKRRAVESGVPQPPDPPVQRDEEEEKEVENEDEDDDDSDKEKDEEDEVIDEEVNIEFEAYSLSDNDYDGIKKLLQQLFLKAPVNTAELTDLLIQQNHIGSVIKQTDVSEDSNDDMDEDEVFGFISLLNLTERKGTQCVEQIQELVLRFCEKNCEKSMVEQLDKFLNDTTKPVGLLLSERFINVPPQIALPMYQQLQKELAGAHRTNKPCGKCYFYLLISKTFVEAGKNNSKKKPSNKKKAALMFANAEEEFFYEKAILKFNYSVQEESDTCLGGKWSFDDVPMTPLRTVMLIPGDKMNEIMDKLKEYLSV
inactive: [1] -0.132 | [2] 0 | [3] 0.065 | [4] -0.045 | [5] -0.013 | [6] 0.072 | [7] 0.165 | [8] 0.02 | [9] 0.076 | [10] -0.049 | [11] -0.022 | [12] 0.06 | [13] 0.031 | [14] -0.048 | [15] -0.086 | [16] 0.033 | [17] 0.036 | [18] -0.024 | [19] 0.01 | [20] -0.024

ARMC10 (UniProt Q8N2F6)
inactive: [1] 0.012 | [2] -0.123 | [3] 0.002 | [4] 0.109 | [5] 0.079 | [6] -0.03 | [7] 0.157 | [8] 0.006 | [9] 0.142 | [10] -0.049 | [11] 0.011 | [12] 0.046 | [13] 0.107 | [14] -0.092 | [15] -0.039 | [16] 0.117 | [17] 0.004 | [18] -0.133 | [19] -0.01 | [20] 0.07
